Assay outcomes deposited in PubChem BioAssay by several laboratories.
Only some compounds are listed: those with a hit (about 1.9% of all), similar ones and a draw of the others.
NCF1 inh = inhibitors of human p47phox binding. p47phox/p22phox peptide binding, fluorescence polarization, 2 h. inhibition, % at 24.7 µM. 220,000 tested, 0.53% active;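 active = inhibition above about 30%, limit read from the data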;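 note: 0% = p47phox with labelled peptide and 100% = labelled peptide alone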
14-3-3 Bad PPI = disrupts binding of bovine 14-3-3 zeta to phospho-Bad peptide; P63103; TR-FRET 14-3-3zeta/Dy647-pBad peptide displacement, 1 h; inhibition, % at 21.7 µM; 220,000 tested, 0.71% active;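 active = inhibition above about 70%, limit read from the data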;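 note: 0% = full 14-3-3 plus peptide FRET controls and 100% = background without 14-3-3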
Target sequence (P63103 whole entry, looked up): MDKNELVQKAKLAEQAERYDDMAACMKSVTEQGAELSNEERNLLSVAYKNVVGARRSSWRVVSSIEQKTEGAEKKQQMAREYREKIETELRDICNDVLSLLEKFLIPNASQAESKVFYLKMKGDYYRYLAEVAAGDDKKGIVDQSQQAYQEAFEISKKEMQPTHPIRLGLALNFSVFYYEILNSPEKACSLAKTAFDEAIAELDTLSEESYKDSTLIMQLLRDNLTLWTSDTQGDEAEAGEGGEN
HMGR II inh = inhibitors of class II HMG-CoA reductase from Enterococcus faecalis | purified E. faecalis HMGR, NADPH absorbance 340 nm kinetic | inhibition, % at 10 µM | 190,000 tested, 0.41% active | AID 1066;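 active = inhibition above a set limit, the median over all tested compounds plus 3 SD, cut at about 9.5% in these data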;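 note: enzyme runs in reverse so mevalonate oxidation gives rising NADPH absorbance; 0% = complete reaction with DMSO and 100% = background rate lacking mevalonate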
dFosB act = enhances mouse delta FosB homodimer DNA binding; activation, % at 25 µM; purified delta FosB, TAMRA-CDK5 oligo fluorescence polarization; percent of positive-control signal above neutral wells; 340,000 tested, 0.99% active; P13346; AID 493131;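 active = mean activation above about 17%, with every replicate also reaching it, limit read from the data, passing the limit was not always enough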
Target sequence (P13346 whole entry, looked up): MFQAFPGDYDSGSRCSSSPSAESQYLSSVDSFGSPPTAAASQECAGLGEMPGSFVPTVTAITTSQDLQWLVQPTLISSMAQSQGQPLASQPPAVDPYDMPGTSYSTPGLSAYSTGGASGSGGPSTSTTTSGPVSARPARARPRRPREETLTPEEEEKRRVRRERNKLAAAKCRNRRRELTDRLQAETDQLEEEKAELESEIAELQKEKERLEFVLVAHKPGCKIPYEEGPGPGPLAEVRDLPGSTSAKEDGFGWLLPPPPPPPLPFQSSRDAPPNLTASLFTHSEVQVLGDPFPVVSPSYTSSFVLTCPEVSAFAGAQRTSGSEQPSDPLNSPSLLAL
* hit, by the source's call; nt = no result shown; + = active, no number; [ ] = another dose, or the depositor's remark.

SMILES	NCF1 inh	14-3-3 Bad PPI	HMGR II inh	dFosB act
Clc1ccccc1-c1nc(-c2ccncc2)no1	-11.8	72.9*	nt	-17.7
Cc1ccc([N+](=O)[O-])cc1N=C(c1ccc([N+](=O)[O-])cc1)N1CCOCC1	-11.9	-13.1	-2.2	-7.5
COc1ccc(C(=O)COC(=O)c2ccc(OC)c(OC)c2)cc1OC	95.9*	3.0	0.3	-19.6
COc1ccc(CN2CCN(S(=O)(=O)c3ccc(F)cc3)CC2)c(OC)c1OC	1.4	76.6*	-3.6	-6.2
COc1ccc(CNC(=O)C(C)N2CCN(c3ccc(C(C)=O)cc3)CC2)cc1 (stereo not drawn)	nt	nt	nt	-8.1
COc1cc(CN(C)CCc2ccccn2)cc(OC)c1OC	0.7	73.0*	2.8	9.9
O=c1[nH]ncc2c3ccccc3n(Cc3cccc(Cl)c3)c12	-83.6	-9.8	15.6*	-4.0
CN(CC(=O)Nc1ccc(F)c(Cl)c1)S(=O)(=O)c1ccc2c(c1)n(C)c(=O)c(=O)n2C	nt	nt	nt	42.0*
COc1ccc(CN2CCN(C(=O)CC(C)C)CC2)cc1OC	-3.1	73.5*	-4.3	-12.7
C=CCNCc1cccn1-c1sc2c(c1C#N)CCCC2	-18.5	70.7*	-1.8	-9.3
COc1ccc(NC(=O)Cn2nnc(C(=O)NCc3ccc(C)cc3)c2N)cc1OC	nt	nt	nt	7.1
COc1cccc(/C=N/Nc2nc(Nc3ccccc3)nc(-n3nc(C)cc3C)n2)c1O	-18.1	10.4	1.8	41.5*
O=C(CN1CCCCC1)N/N=C/c1ccc(Cl)cc1Cl	nt	nt	nt	-2.0
Cn1cc([N+](=O)[O-])c(C(=O)Nc2ccc(C(=O)N3CCCCC3)cc2)n1	3.9	-4.0	-5.4	5.6
CCOC(CNC(=O)c1cc(C)nn1-c1ccccc1)OCC	-6.9	-1.9	-1.1	3.8
Cc1sc(NC(=O)c2ccco2)c(CN2CCN(c3ccccc3)CC2)c1C	-17.3	80.1*	-2.7	-3.9
CC(C)N1CCN(Cc2cc(F)ccc2-n2cccn2)CC1CCO (stereo not drawn)	1.9	-7.9	1.4	3.3
O=C(COC(=O)c1c2c(nc3ccccc13)CCCCC2)c1ccc(Cl)s1	-23.8	-6.0	-13.6	0.2
OCCNc1nc(Nc2cccc(O)c2)nc2ccccc12	-14.7	-1.1	nt	10.4
O=C(O)CCCN1C(=O)/C(=C\c2ccc(-c3nc4ccccc4s3)o2)SC1=S	-239.7	80.9*	nt	-10.8
CN(C)CCN(C(=O)c1ccc(S(=O)(=O)N(C)c2ccccc2)cc1)c1nc2cc3c(cc2s1)OCO3	nt	nt	nt	13.2
CCOc1cc(N2CCOCC2)c(OCC)cc1NS(=O)(=O)c1ccc(Cl)s1	58.8*	83.2*	-9.5	-15.4
COc1cccc(Cn2cnc3c(NS(=O)(=O)c4ccc(Cl)cc4Cl)c(C)c(C)cc32)c1	-24.5	2.2	-1.8	1.8
COc1ccc(C(c2nnnn2C2CCCCC2)N2CCN(C)CC2)c(OC)c1 (stereo not drawn)	3.7	-9.9	3.9	-10.2
CC(=O)c1ccc(N2CCN(S(=O)(=O)c3cn(C)cn3)CC2)cc1	nt	nt	nt	-3.4
SMILES	NCF1 inh	14-3-3 Bad PPI	HMGR II inh	dFosB act
COc1ccc2c(-c3ccccc3)cc(N3CCOCC3)nc2c1	-9.1	85.7*[fluorescence artefact?]	-0.8	-19.5
Cc1ccccc1OCCCN1CCCC1	-3.6	76.1*	-2.9	-2.6
COc1cccc(NC(=O)C(NCC2CCCCC2)c2ccccc2)c1 (stereo not drawn)	-2.7	83.5*[fluorescence artefact?]	-3.8	-0.2
N#CCC(=O)N/N=C/c1cn(Cc2ccc(Cl)cc2Cl)c2ccccc12	-0.5	0.3	nt	1.6
CCN(CCNC(=O)c1ccc(C#N)cc1)c1cccc(C)c1	nt	nt	nt	-5.0
CC1CCN(Cc2c(C(=O)N/N=C/c3cc(Br)ccc3O)nnn2-c2nonc2N)CC1	nt	nt	nt	133.8*
CCN(CC)C(=O)CSc1nc(N)c2c3c(sc2n1)CC(C)CC3 (stereo not drawn)	58.7*	-1.9	1.4	-18.4
Clc1ccc(C2=NNC(=NCC3CCCO3)SC2)cc1 (stereo not drawn)	-5.8	3.8	0.9	-3.2
Cc1cc(NC(=O)c2cc(-c3ccccn3)nc3ccccc23)no1	-8.8	1.0	-7.8	-16.0
CCCN1CCc2c(sc(NC(=O)c3ccc(S(=O)(=O)N(C)c4ccccc4)cc3)c2C(N)=O)C1	nt	nt	nt	42.5*
COc1ccc2c(c1)CCCN2C(N)=Nc1ccc(Cl)cc1	-9.8	0.7	nt	-0.3
COc1cc(/C=C2\SC(=O)N(CCN)C2=O)ccc1OS(=O)(=O)c1cc(C)ccc1C	72.2*	84.5*	-3.0	-38.6
CCc1ccc2nc(N3C(=O)c4oc5ccccc5c(=O)c4C3c3ccc(OC)c(OC)c3)sc2c1 (stereo not drawn)	37.8*	29.5	-5.4	nt
CC(/C=N\Nc1nnc2c(n1)[nH]c1c(C)cccc12)=C\c1ccco1	8.7	47.9	13.1*	2.5
CC1CCN(Cc2c(C(=O)N/N=C/c3cc(Cl)ccc3O)nnn2-c2nonc2N)CC1	nt	nt	nt	162.1*
C=CCc1ccccc1OCCCCN1CCCC1	-7.7	79.2*	-2.6	0.3
O=C(CCC(=O)Nc1ccc(Br)cc1)N/N=C/c1ccccc1O	nt	nt	nt	28.9*
Cc1ccc(OCCN2CCN(c3nc(NCc4ccco4)c4ccccc4n3)CC2)cc1	-30.6	1.7	-5.0	26.8*
O=C(Cc1ccccc1)N/N=C/c1cc(Br)cc(Br)c1O	nt	nt	nt	38.9*
N#CC(c1ccccc1)(c1ncc(C(F)(F)F)cc1Cl)N1CCOCC1 (stereo not drawn)	41.7*	-2.3	2.4	-7.8
O=c1oc2ccccc2cc1-c1cn2ccccc2n1	-6.6	-10.5	0.8	-5.0
CCn1cc(C(=O)O)c(=O)c2cc(F)c(N3CCN(C(=S)NC(=O)c4ccccc4Br)CC3)cc21	nt	nt	nt	-0.1
CN(C)c1ccc(C=c2c3cc(O)ccc3n3c2cc(-c2ccccc2)[n+]3C)cc1	nt	nt	nt	82*
O=C(O)c1nn2c(c1Br)NC(c1ccccc1)CC2C(F)(F)F (stereo not drawn)	-18.6	-7.4	3.4	3.4
COc1ccc(CNC(=O)C2CCCN2S(=O)(=O)c2ccc(Cl)cc2)cc1 (stereo not drawn)	-8.6	8.6	17.9*	-8.2
SMILES	NCF1 inh	14-3-3 Bad PPI	HMGR II inh	dFosB act
CCOc1ccc(CNC(c2ccccc2)c2ccccc2)cc1	nt	nt	nt	-11.2
C=CCOC(=O)c1cc(-c2ccc(/C=C3\C(=O)NC(=O)C(C#N)=C3C)o2)ccc1Cl	39.2*	92.3*[fluorescence artefact?]	0.2	-21.9
CCCCOc1nc2ccccc2nc1NS(=O)(=O)c1ccc(F)cc1	nt	nt	nt	-0.8
CCN1/C(=C/c2ccc3cc(C)ccc3[n+]2CC)Sc2ccccc21	-47.7	15.9	-6.8	52.4*
O=C(Nc1ccccc1)Nc1ccc2ncoc2c1	5.2	-8.9	0.3	-9.0
CCN(CCNCC(O)COCc1ccc(Cl)cc1)c1cccc(C)c1 (stereo not drawn)	-9.4	25.4	30.9*	2.7
COc1ccc(CC2(CO)CCN(Cc3cnn(C)c3C)CC2)cc1	-0.2	-8.4	-4.8	1.5
COC(=O)CNC(=O)c1nn(-c2cccc(OC)c2)c(=O)c2ccccc12	-1.3	2.9	-2.7	-0.8
CCc1cccc2sc(NC(=O)C3CC3)nc12	nt	nt	nt	-1.4
CC(=O)C1=C(O)C(=O)N(C)C1c1ccccc1F (stereo not drawn)	18.5	68.2	15.5*	-2.5
O=C(N/N=C/c1ccncc1)c1cc2ccccc2cc1O	nt	nt	nt	3.7
